The record followed here is publication PMC7862700, “An all-to-all approach to the identification of sequence-specific readers for epigenetic DNA modifications on cytosine”.

What all share (assay): DAPPL (digital affinity profiling via proximity ligation, sequencing); 10 mM Tris-HCl pH 7.5, 50 mM NaCl, 1 mM DTT, 4% glycerol, room temperature, 30 min; GST-TFs on glutathione beads, 16-mer random dsDNA library, 0.1% formaldehyde crosslink after washing; high values mean tight binding
What all share (conditions): protein: recombinant; tags: N-terminal GST; dsDNA, one strand shown

For assay [1], the target named is T1, FLI1 (Homo sapiens, UniProt Q01543 1-452).
T1 sequence: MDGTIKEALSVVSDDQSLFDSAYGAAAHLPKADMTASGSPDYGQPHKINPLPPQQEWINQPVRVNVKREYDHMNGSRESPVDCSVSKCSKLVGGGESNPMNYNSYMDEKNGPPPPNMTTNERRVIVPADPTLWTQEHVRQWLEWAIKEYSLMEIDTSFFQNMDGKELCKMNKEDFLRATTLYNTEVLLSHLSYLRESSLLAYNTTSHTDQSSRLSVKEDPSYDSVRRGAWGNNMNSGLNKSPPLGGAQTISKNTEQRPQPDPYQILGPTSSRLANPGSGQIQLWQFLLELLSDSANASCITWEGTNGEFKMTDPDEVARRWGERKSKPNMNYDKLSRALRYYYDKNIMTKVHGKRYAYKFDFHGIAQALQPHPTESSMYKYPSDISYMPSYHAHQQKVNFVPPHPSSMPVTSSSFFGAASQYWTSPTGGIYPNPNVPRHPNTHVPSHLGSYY
The procedure, abridged:
(§1)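 Sequencing on an Illumina NextSeq500 followed washing, crosslinking with 0.1% formaldehyde, proximity ligation (BsaI/T4 ligase, 1 h, 37 °C) and PCR amplification of pools that had been incubated for 30 min at room temperature with 200 nmole of a random double-stranded 16-mer DNA library in Tris/NaCl/DTT/glycerol buffer. Each pool held DNA-barcoded human transcription factors, expressed in yeast as GST fusions and captured on glutathione beads, plus a tag-only sample. Binding signal is a hexamer's read frequency for a factor divided by its frequency in the tag-only sample.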

Assay [2] concerns the target T2, ELK1 (Homo sapiens, UniProt P19419 1-428).
T2 sequence: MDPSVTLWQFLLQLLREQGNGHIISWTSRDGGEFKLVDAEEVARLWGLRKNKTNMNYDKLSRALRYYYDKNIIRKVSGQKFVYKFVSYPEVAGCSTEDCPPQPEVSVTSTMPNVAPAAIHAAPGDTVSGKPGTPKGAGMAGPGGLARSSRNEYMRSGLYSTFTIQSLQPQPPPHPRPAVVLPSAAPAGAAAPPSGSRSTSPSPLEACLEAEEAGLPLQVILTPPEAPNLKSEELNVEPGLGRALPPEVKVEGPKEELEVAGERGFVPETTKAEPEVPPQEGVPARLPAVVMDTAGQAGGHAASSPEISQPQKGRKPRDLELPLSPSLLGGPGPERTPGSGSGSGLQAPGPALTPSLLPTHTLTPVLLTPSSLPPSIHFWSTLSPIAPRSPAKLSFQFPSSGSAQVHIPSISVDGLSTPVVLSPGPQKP
Summed up: as §1

For assay [3], the target named is T3, GABPA (Homo sapiens, UniProt Q06546 1-454).
T3 sequence: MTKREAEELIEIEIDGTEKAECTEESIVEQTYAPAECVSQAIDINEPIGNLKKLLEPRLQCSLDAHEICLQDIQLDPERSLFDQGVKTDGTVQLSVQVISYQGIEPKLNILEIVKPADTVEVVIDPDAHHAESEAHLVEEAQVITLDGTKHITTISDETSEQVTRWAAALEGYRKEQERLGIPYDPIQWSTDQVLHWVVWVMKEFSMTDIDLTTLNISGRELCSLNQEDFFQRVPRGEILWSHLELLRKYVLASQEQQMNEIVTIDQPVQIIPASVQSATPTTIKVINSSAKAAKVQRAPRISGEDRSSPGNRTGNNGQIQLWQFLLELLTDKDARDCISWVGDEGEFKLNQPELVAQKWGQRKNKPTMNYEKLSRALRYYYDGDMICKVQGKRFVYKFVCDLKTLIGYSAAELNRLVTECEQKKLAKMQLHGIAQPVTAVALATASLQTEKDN
The procedure, abridged:
as §1

In assay [4] the target is T4, ERG (Homo sapiens, UniProt P11308 1-479).
T4 sequence: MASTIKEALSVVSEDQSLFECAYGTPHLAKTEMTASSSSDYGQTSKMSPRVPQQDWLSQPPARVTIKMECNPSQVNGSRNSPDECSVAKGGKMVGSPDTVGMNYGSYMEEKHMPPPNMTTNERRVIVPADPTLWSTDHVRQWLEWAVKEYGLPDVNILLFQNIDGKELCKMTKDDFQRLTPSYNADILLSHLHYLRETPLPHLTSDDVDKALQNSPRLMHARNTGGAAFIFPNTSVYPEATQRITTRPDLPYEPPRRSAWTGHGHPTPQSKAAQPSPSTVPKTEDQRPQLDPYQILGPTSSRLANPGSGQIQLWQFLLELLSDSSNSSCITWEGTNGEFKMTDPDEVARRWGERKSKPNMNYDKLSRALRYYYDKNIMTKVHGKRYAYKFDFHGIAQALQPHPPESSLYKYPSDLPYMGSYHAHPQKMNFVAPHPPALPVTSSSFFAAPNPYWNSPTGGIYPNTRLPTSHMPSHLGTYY
The procedure, abridged:
as §1

Assay [5] concerns the target ELF1 (Homo sapiens, UniProt P32519 1-619). The procedure, abridged:
as §1

In assay [6] the target is T5, EHF (Homo sapiens, UniProt Q9NZC4 1-300).
T5 sequence: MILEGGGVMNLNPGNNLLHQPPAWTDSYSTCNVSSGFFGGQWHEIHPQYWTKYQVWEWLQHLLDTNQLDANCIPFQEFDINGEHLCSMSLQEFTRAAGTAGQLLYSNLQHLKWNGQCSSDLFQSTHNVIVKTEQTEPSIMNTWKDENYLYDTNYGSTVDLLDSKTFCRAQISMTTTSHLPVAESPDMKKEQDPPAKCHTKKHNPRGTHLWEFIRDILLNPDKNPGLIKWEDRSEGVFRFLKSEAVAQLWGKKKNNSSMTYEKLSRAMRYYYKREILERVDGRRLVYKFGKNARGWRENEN
Summed up:
as §1

In assay [7] the target is SPI1 (Homo sapiens, UniProt P17947 1-270). The procedure, abridged:
as §1

The target of assay [8] is SPIB (Homo sapiens, UniProt Q01892 1-262). The procedure, abridged: as §1
Chain of SPIB (Q01892 whole entry): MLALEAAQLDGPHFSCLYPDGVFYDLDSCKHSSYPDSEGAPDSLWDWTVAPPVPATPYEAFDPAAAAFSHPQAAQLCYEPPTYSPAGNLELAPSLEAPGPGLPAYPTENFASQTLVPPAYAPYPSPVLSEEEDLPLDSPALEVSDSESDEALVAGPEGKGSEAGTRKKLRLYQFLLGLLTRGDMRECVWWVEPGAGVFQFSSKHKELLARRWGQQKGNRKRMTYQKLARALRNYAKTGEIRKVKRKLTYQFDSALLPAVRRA
In assay [9] the target is T6, ELK3 (Homo sapiens, UniProt P41970 1-407).
T6 sequence: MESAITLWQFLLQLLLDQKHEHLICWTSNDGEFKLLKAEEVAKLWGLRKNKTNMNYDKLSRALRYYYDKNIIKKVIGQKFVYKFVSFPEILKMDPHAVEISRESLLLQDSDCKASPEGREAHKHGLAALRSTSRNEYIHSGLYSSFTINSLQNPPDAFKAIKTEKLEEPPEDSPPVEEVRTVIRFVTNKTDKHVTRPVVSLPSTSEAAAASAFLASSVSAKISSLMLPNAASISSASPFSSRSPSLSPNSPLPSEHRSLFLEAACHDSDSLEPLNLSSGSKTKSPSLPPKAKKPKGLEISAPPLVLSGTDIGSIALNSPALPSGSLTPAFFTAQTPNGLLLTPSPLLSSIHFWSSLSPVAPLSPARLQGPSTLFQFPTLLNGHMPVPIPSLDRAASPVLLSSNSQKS
Summed up: as §1

Chain of ELF1 (P32519 whole entry): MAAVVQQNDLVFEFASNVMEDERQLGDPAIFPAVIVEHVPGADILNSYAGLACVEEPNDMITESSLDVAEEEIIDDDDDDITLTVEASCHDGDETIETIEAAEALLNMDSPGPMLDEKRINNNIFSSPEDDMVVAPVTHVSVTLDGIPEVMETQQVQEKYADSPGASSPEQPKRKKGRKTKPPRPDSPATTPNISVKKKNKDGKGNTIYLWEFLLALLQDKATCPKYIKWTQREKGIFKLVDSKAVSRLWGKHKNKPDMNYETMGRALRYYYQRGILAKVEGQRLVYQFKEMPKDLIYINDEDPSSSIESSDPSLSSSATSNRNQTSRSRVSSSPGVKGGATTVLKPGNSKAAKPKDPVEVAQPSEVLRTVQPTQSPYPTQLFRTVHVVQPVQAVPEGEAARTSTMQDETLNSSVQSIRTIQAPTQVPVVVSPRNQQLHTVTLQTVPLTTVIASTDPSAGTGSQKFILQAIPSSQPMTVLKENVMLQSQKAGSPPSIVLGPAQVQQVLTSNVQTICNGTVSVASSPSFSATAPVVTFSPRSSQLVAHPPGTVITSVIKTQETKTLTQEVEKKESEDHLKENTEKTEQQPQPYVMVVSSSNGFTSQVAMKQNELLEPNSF

For TTTAAA, the binding signal in assay [1] was 1.27 fold enrichment (6-mer frequency, TF over GST control); in assay [2], 1.26 fold enrichment (6-mer frequency, TF over GST control); in assay [3], 1.19 fold enrichment (6-mer frequency, TF over GST control); in assay [4], 1.2 fold enrichment (6-mer frequency, TF over GST control); in assay [5], 1.29 fold enrichment (6-mer frequency, TF over GST control); in assay [6], 1.21 fold enrichment (6-mer frequency, TF over GST control). The binding signal was 1.31 fold enrichment (6-mer frequency, TF over GST control) in [7]; 1.17 fold enrichment (6-mer frequency, TF over GST control) in assay [8]; 1.32 fold enrichment (6-mer frequency, TF over GST control) in assay [9].

For TCTTTA, the binding signal in assay [1] was 1.22 fold enrichment (6-mer frequency, TF over GST control); in assay [2] it was 1.25 fold enrichment (6-mer frequency, TF over GST control); in [3], 1.33 fold enrichment (6-mer frequency, TF over GST control); in assay [4] it was 1.29 fold enrichment (6-mer frequency, TF over GST control); in [5], 1.31 fold enrichment (6-mer frequency, TF over GST control); in assay [6] it was 1.25 fold enrichment (6-mer frequency, TF over GST control). The binding signal in assay [7] was 1.32 fold enrichment (6-mer frequency, TF over GST control); in [8] it was 1.21 fold enrichment (6-mer frequency, TF over GST control); in [9], 1.27 fold enrichment (6-mer frequency, TF over GST control).

Regarding TACTAT, the binding signal was 1.5 fold enrichment (6-mer frequency, TF over GST control) in [1]; 1.24 fold enrichment (6-mer frequency, TF over GST control) in [2]; 1.44 fold enrichment (6-mer frequency, TF over GST control) in assay [3]; 1.33 fold enrichment (6-mer frequency, TF over GST control) in assay [4]; 1.31 fold enrichment (6-mer frequency, TF over GST control) in [5]; 1.39 fold enrichment (6-mer frequency, TF over GST control) in [6]. The binding signal is 1.3 fold enrichment (6-mer frequency, TF over GST control) in assay [7]; 1.42 fold enrichment (6-mer frequency, TF over GST control) in assay [8]; 1.24 fold enrichment (6-mer frequency, TF over GST control) in [9].

On to TAACGC, for which the binding signal in [1] was 1.12 fold enrichment (6-mer frequency, TF over GST control); in [2], 1.2 fold enrichment (6-mer frequency, TF over GST control); in [3] it was 1.21 fold enrichment (6-mer frequency, TF over GST control); in assay [4] it was 1.17 fold enrichment (6-mer frequency, TF over GST control); in [5], 1.27 fold enrichment (6-mer frequency, TF over GST control); in [6] it was 1.16 fold enrichment (6-mer frequency, TF over GST control). The binding signal in [7] was 1.17 fold enrichment (6-mer frequency, TF over GST control); in assay [8] it was 1.13 fold enrichment (6-mer frequency, TF over GST control); in assay [9], 1.23 fold enrichment (6-mer frequency, TF over GST control).

TTTACT: the binding signal is 1.41 fold enrichment (6-mer frequency, TF over GST control) in assay [1]; 1.56 fold enrichment (6-mer frequency, TF over GST control) in [2]; 1.53 fold enrichment (6-mer frequency, TF over GST control) in assay [3]; 1.43 fold enrichment (6-mer frequency, TF over GST control) in [4]; 1.43 fold enrichment (6-mer frequency, TF over GST control) in assay [5]; 1.51 fold enrichment (6-mer frequency, TF over GST control) in assay [6]. For the same sequence, the binding signal in assay [7] is 1.46 fold enrichment (6-mer frequency, TF over GST control); in assay [8] it was 1.37 fold enrichment (6-mer frequency, TF over GST control); in [9] it was 1.41 fold enrichment (6-mer frequency, TF over GST control).

For the sequence TATATA, the binding signal was 1.23 fold enrichment (6-mer frequency, TF over GST control) in assay [1]; 1.37 fold enrichment (6-mer frequency, TF over GST control) in assay [2]; 1.26 fold enrichment (6-mer frequency, TF over GST control) in assay [3]; 1.3 fold enrichment (6-mer frequency, TF over GST control) in [4]; 1.32 fold enrichment (6-mer frequency, TF over GST control) in [5]; 1.32 fold enrichment (6-mer frequency, TF over GST control) in assay [6]. The binding signal is 1.21 fold enrichment (6-mer frequency, TF over GST control) in [7]; 1.49 fold enrichment (6-mer frequency, TF over GST control) in assay [8]; 1.17 fold enrichment (6-mer frequency, TF over GST control) in [9].
